Source: PubChem BioAssay (NCATS)
Inconclusive results are not listed. Calls of active or inactive are those of the source. Calls follow the shape of the full dose curve. Bridge positions count the residues as written; N and C are the ends. Square brackets hold non-standard residues; d marks the D form. Peptide text beside a SMILES is read from it. hArg = N=C(N)NCCCC[C@H](N)C(=O)O; Mpa = O=C(O)CCS

How the values were obtained:
[1] = Primary qHTS for inhibitors of SARS-S pseudo-typed particle cell entry (AID 1479145); details: SARS-S pseudotyped particle cell entry, luciferase reporter; series mostly up to 57.1 µM; also: nearly all actives have a fitted effect of over 45% in size
[2] = Primary qHTS for Huh7 cytotoxicity: counterscreen for inhibitors of MERS-S pseudotyped particle cell entry (AID 1479147); details: cell viability read-out; series mostly up to 57.1 µM
[3] = Primary qHTS for inhibitors of MERS-S pseudo-typed particle cell entry (AID 1479149); details: MERS-S pseudotyped particle entry, luciferase; series mostly up to 57.1 µM; also: nearly all actives have a fitted effect of over 60% in size
[4] = Primary qHTS for Vero E6 cytotoxicity: counterscreen for inhibitors of SARS-S pseudo-typed particle cell entry (AID 1479150); details: cell viability; series mostly up to 57.1 µM
% is scaled to controls: 0 for no effect and ±100 for the full control effect.

NC(=O)[C@@H]1CSSCCC(=O)N[C@@H](CCCCN=C(N)N)C(=O)NCC(=O)N[C@@H](CC(=O)O)C(=O)N[C@@H](Cc2c[nH]c3ccccc23)C(=O)N2CCC[C@H]2C(=O)N1 ([Mpa][hArg]GDWPC-NH2; disulfide 1-7)
inactive: Potency [1] | Potency [2] | Potency [3] | Potency [4]

Cn1cnc2c1c(=O)[nH]c(=O)n2C
inactive: Potency [1] | Potency [2] | Potency [3] | Potency [4]

C[C@H](N)C(=O)N[C@@H](C)C(=O)NC1[C@H]2CN(c3nc4c(cc3F)c(=O)c(C(=O)O)cn4-c3ccc(F)cc3F)C[C@@H]12 (stereo partly specified)
inactive: Potency [1] | Potency [2] | Potency [3] | Potency [4]

FC(F)(F)C(Cl)Br (stereo unspecified)
inactive: Potency [1] | Potency [2] | Potency [3] | Potency [4]

CC(=O)N(CC(O)CN(C(C)=O)c1c(I)c(C(=O)NCC(O)CO)c(I)c(C(=O)NCC(O)CO)c1I)c1c(I)c(C(=O)NCC(O)CO)c(I)c(C(=O)NCC(O)CO)c1I (stereo unspecified)
inactive: Potency [1] | Potency [2] | Potency [3] | Potency [4]

Oc1ccc(CCNCCCCCCNCCc2ccccc2)cc1O
inactive: Potency [1] | Potency [2] | Potency [3] | Potency [4]

CC(C)Cc1ccc(C(C)C(=O)OCc2ccccn2)cc1 (stereo unspecified)
inactive: Potency [1] | Potency [2] | Potency [3] | Potency [4]

O=C(OCC(COC(=O)c1cccnc1)(COC(=O)c1cccnc1)COC(=O)c1cccnc1)c1cccnc1
inactive: Potency [1] | Potency [2] | Potency [3] | Potency [4]

CC1(C)S[C@@H]2[C@H](N=CN3CCCCCC3)C(=O)N2[C@H]1C(=O)O
inactive: Potency [1] | Potency [2] | Potency [3] | Potency [4]

CC1=C(C)C(=O)C(C(CCCCCC(=O)O)c2ccccc2)=C(C)C1=O (stereo unspecified)
inactive: Potency [1] | Potency [2] | Potency [3] | Potency [4]

Cc1nc(C2CCCCC2)c(-c2ccc(S(N)(=O)=O)c(F)c2)o1
inactive: Potency [1] | Potency [2] | Potency [3] | Potency [4]

COc1ccc(CN(CCN(C)C)c2ccccn2)cc1
inactive: Potency [1] | Potency [2] | Potency [3] | Potency [4]

CC(=O)Oc1ccc2c(c1)CC[C@@H]1[C@@H]2CC[C@]2(C)[C@@H](O)CC[C@@H]12
inactive: Potency [1] | Potency [2] | Potency [3] | Potency [4]

O=Cc1ccccc1C=O
inactive: Potency [1] | Potency [2] | Potency [3] | Potency [4]

CCN(CC)C(=O)C1CN2CCc3cc(OC)c(OC)cc3C2CC1OC(C)=O (stereo unspecified)
inactive: Potency [1] | Potency [2] | Potency [3] | Potency [4]

O=C1c2ccccc2C(=O)C1c1ccccc1
inactive: Potency [1] | Potency [2] | Potency [3] | Potency [4]

Cc1cc(=O)oc2cc(O)ccc12
inactive: Potency [1] | Potency [2] | Potency [3] | Potency [4]

CC(=O)N[C@H]1[C@H]([C@H](O)[C@H](O)CO)OC(C(=O)O)=C[C@@H]1N=C(N)N
inactive: Potency [1] | Potency [2] | Potency [3] | Potency [4]

Nc1ccc(S(=O)(=O)Nc2nccs2)cc1
inactive: Potency [1] | Potency [2] | Potency [3] | Potency [4]

Cc1c(N(C)C)c(=O)n(-c2ccccc2)n1C
inactive: Potency [1] | Potency [2] | Potency [3] | Potency [4]

Cc1cc(C(C)(C)C)c(O)c(C)c1CC1=NCCN1
inactive: Potency [1] | Potency [2] | Potency [3] | Potency [4]

CCC(=O)Oc1ccc2c(c1)CC[C@@H]1[C@@H]2CC[C@@]2(C)[C@H]1C[C@@H](OC(=O)CC)[C@@H]2OC(=O)CC
inactive: Potency [1] | Potency [2] | Potency [3] | Potency [4]

O=C(O)c1ccc(OCCCOc2ccc(C(=O)O)cc2)cc1
inactive: Potency [1] | Potency [2] | Potency [3] | Potency [4]

C#C[C@]1(O)CC[C@H]2[C@@H]3[C@H](C)CC4=C(CCC(=O)C4)[C@H]3CC[C@@]21C
inactive: Potency [1] | Potency [2] | Potency [3] | Potency [4]

COc1ccc(CN(CCN(C)C)c2ncccn2)cc1
inactive: Potency [1] | Potency [2] | Potency [3] | Potency [4]

CCC(=O)O[C@]1(C(=O)COC)[C@@H](C)C[C@H]2[C@@H]3CCC4=CC(=O)C=C[C@]4(C)C3(F)[C@@H](O)C[C@@]21C (stereo partly specified)
inactive: Potency [1] | Potency [2] | Potency [3] | Potency [4]

C[C@]12CC[C@@H]3c4ccc(O)cc4CC[C@H]3[C@@H]1CC[C@@H]2OC(=O)CCC1CCCC1
inactive: Potency [1] | Potency [2] | Potency [3] | Potency [4]

CCN1CCCC(OC(=O)C(c2ccccc2)c2ccccc2)C1 (stereo unspecified)
inactive: Potency [1] | Potency [2] | Potency [3] | Potency [4]

CC(C)(C)NCC(O)COc1cccc2c1CCC(=O)N2 (stereo unspecified)
inactive: Potency [1] | Potency [2] | Potency [3] | Potency [4]

Oc1cccc(-c2c3nc(c(-c4cccc(O)c4)c4ccc([nH]4)c(-c4cccc(O)c4)c4nc(c(-c5cccc(O)c5)c5ccc2[nH]5)CC4)C=C3)c1
inactive: Potency [1] | Potency [2] | Potency [3] | Potency [4]

C=Cc1c(C)c2cc3[nH]c(cc4nc(cc5nc(cc1[nH]2)C(C)=C5CCC(=O)O)C(CCC(=O)O)=C4C)c(C)c3C=C
inactive: Potency [1] | Potency [2] | Potency [3] | Potency [4]

CCCCC/C=C\C/C=C\CCCCCCCC(=O)NC(C)c1ccccc1 (stereo unspecified)
inactive: Potency [1] | Potency [2] | Potency [3] | Potency [4]

CC1(C)[C@@H]2CC[C@@]1(C)C(=O)C2
inactive: Potency [1] | Potency [2] | Potency [3] | Potency [4]

CCCc1nc(C)c2c(=O)[nH]c(-c3cc(S(=O)(=O)N4CCN(CC)CC4)ccc3OCC)nn12
inactive: Potency [1] | Potency [2] | Potency [3] | Potency [4]

c1ccc(CN(CC2=NCCN2)c2ccccc2)cc1
inactive: Potency [1] | Potency [2] | Potency [3] | Potency [4]

C#CCN(C)Cc1ccccc1
inactive: Potency [1] | Potency [2] | Potency [3] | Potency [4]

CCOC(=O)C(C)(C)Oc1ccc(Cl)cc1
inactive: Potency [1] | Potency [2] | Potency [3] | Potency [4]

CCN(CC)CCNC(C(=O)OCCC(C)C)c1ccccc1 (stereo unspecified)
inactive: Potency [1] | Potency [2] | Potency [3] | Potency [4]

O=C(O)c1cn(-c2ccc(F)cc2)c2cc(N3CCNCC3)c(F)cc2c1=O
inactive: Potency [1] | Potency [2] | Potency [3] | Potency [4]

CN(CCCN1c2ccccc2CCc2ccccc21)CC(=O)c1ccc(Cl)cc1
inactive: Potency [1] | Potency [2] | Potency [3] | Potency [4]

CCCSS/C(CCO)=C(\C)N(C=O)Cc1cnc(C)nc1N
inactive: Potency [1] | Potency [2] | Potency [3] | Potency [4]

CCCCN(CCN(CCCC)C(=O)N1CCOCC1)C(=O)N1CCOCC1
inactive: Potency [1] | Potency [2] | Potency [3] | Potency [4]

CO[C@]1(NC(=O)CSC(F)F)C(=O)N2C(C(=O)O)=C(CSc3nnnn3CCO)CO[C@H]21
inactive: Potency [1] | Potency [2] | Potency [3] | Potency [4]

CNC(=O)c1c(I)c(NC(=O)CCCCC(=O)Nc2c(I)c(C(=O)O)c(I)c(C(=O)NC)c2I)c(I)c(C(=O)O)c1I
inactive: Potency [1] | Potency [2] | Potency [3] | Potency [4]

C=CCOc1ccccc1OCC(O)CNC(C)C (stereo unspecified)
inactive: Potency [1] | Potency [2] | Potency [3] | Potency [4]

CCOC(=O)c1c(N)sc2c1CCN(Cc1ccccc1)C2
inactive: Potency [1] | Potency [2] | Potency [3] | Potency [4]

O=C(O)/C=C/c1ccc(Cn2ccnc2)cc1
inactive: Potency [1] | Potency [2] | Potency [3] | Potency [4]

O=C(O)C(=O)Nc1cccc(-c2nn[nH]n2)c1
inactive: Potency [1] | Potency [2] | Potency [3] | Potency [4]

CC[N+](CC)(CC)CCOC(=O)C(C1CCCC1)C1CCCC1
inactive: Potency [1] | Potency [2] | Potency [3] | Potency [4]

CC(=O)/C=C/C=C1/C2CCC(C2)C1(C)C (stereo unspecified)
inactive: Potency [1] | Potency [2] | Potency [3] | Potency [4]

COc1cc(OC)cc(OC)c1
inactive: Potency [1] | Potency [2] | Potency [3] | Potency [4]

O=C(CCCN1CCN(c2ccccn2)CC1)c1ccc(F)cc1
inactive: Potency [1] | Potency [2] | Potency [3] | Potency [4]

CCN[C@H]1C[C@H](C)S(=O)(=O)c2sc(S(N)(=O)=O)cc21
inactive: Potency [1] | Potency [2] | Potency [3] | Potency [4]

NS(=O)(=O)c1cc2c(cc1Cl)NC(C1CC3C=CC1C3)NS2(=O)=O (stereo unspecified)
inactive: Potency [1] | Potency [2] | Potency [3] | Potency [4]

COc1cc(NS(=O)(=O)c2ccc(N)cc2)nc(OC)n1
inactive: Potency [1] | Potency [2] | Potency [3] | Potency [4]

N[C@@H](CSSC[C@H](N)C(=O)O)C(=O)O
inactive: outcome [1] inactive [at 0.573 µM] | activity change, negative = cytotoxicity [2] 2.73% [at 0.573 µM] | outcome [3] inactive [at 0.573 µM] | activity change, negative = cytotoxicity [4] 4.84% [at 0.573 µM]

CC(C)NCC(O)COc1ccc(COCCOC(C)C)cc1 (stereo unspecified)
inactive: Potency [1] | Potency [2] | Potency [3] | Potency [4]

Cc1ccc(O)cc1
inactive: Potency [1] | Potency [2] | Potency [3] | Potency [4]

Cc1cccc(N(C)C(=S)Oc2ccc3c(c2)C2CCC3C2)c1 (stereo unspecified)
inactive: Potency [1] | Potency [2] | Potency [3] | Potency [4]

CCCCC[C@H](O)C=C[C@H]1[C@H](O)CC(=O)[C@H]1CC=CCCCC(=O)O
inactive: Potency [1] | Potency [2] | Potency [3] | Potency [4]

CCc1cccc2c3c([nH]c12)C(CC)(CC(=O)O)OCC3 (stereo unspecified)
inactive: Potency [1] | Potency [2] | Potency [3] | Potency [4]

C[C@@H]1CCN(C(=O)[C@H](CCCN=C(N)N)NS(=O)(=O)c2cccc3c2NC[C@H](C)C3)[C@@H](C(=O)O)C1
inactive: Potency [1] | Potency [2] | Potency [3] | Potency [4]

CCOC(=O)c1ccc(C#Cc2ccc3c(c2)C(C)(C)CCS3)nc1
inactive: Potency [1] | Potency [2] | Potency [3] | Potency [4]

CO/N=C(/C(=O)N[C@@H]1C(=O)N2C(C(=O)O)=C(Cn3nnc(C)n3)CS[C@H]12)c1csc(N)n1
inactive: Potency [1] | Potency [2] | Potency [3] | Potency [4]

C[C@H]1C[C@H]2[C@@H]3CCC4=CC(=O)C=C[C@]4(C)[C@@]3(Cl)[C@@H](O)C[C@]2(C)[C@@]1(O)C(=O)CO
inactive: Potency [1] | Potency [2] | Potency [3] | Potency [4]

CC1(C)OC[C@@H](COC(=O)CCc2ccc(OC[C@@H](O)CNCCNC(=O)N3CCOCC3)cc2)O1
inactive: Potency [1] | Potency [2] | Potency [3] | Potency [4]

C[N+]1(CC2COC(c3ccccc3)(c3ccccc3)O2)CCCCC1 (stereo unspecified)
inactive: Potency [1] | Potency [2] | Potency [3] | Potency [4]

C/C=C/c1ccc(OC)cc1
inactive: Potency [1] | Potency [2] | Potency [3] | Potency [4]

c1ccc([C@H]2CN3CCSC3=N2)cc1
inactive: Potency [1] | Potency [2] | Potency [3] | Potency [4]
